Results as given in the supplement of paper PMC12350171.
Where a name gives a salt, the structure may show the parent alone.

Test system: Haemophilus parainfluenzae
Test: growth AUC normalised to DMSO control (fraction of control); higher = less growth inhibition, active = hit call of the paper
Conditions: 20 µM;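 active = AUC significantly below DMSO controls by Student t-fit with adjusted P under 0.01; inactive = not significantly reduced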
Summary of the method: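 Pathogens passaged twice anaerobically were inoculated at a starting OD578 of 0.01 into pre-reduced mGAM plates with drug at 20 μM and 1% DMSO, sealed with breathable membranes. Haemophilus parainfluenzae medium was supplemented with hemin and NAD. OD578 was read hourly for 24 h, with three biological replicates. Growth-curve AUC was computed by the trapezoidal rule up to the exponential-to-stationary transition and normalised to DMSO controls on the same plate.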

SMILES	growth AUC normalised to DMSO control
CCCc1cc(=O)[nH]c(=S)[nH]1 [Propylthiouracil]	0.991 (inactive)
O=C1C(CC[S+]([O-])c2ccccc2)C(=O)N(c2ccccc2)N1c1ccccc1 (centres undefined) [Sulfinpyrazone]	1.02 (inactive)
N=c1nc(N2CCCCC2)cc(N)n1O [Minoxidil]	1.03 (inactive)
Cc1cccn2c(=O)c(-c3nnn[nH]3)cnc12 [Pemirolast potassium]	0.933 (inactive)
CNCCCN1c2ccccc2CCc2ccccc21 [Desipramine hydrochloride]	0.979 (inactive)
CCc1ccc(CCOc2ccc(CC3SC(=O)NC3=O)cc2)nc1 (centres undefined) [Pioglitazone]	0.955 (inactive)
CCN(CC)CCOC(=O)c1ccc(N)cc1 [Procaine hydrochloride]	1 (inactive)
CN1C(=O)OC(C)(C)C1=O [Trimethadione]	0.975 (inactive)
Clc1cc(Cl)c(OCC#CI)cc1Cl [Haloprogin]	0.992 (inactive)
CCn1cc(C(=O)O)c(=O)c2cnc(N3CCCC3)nc21 [Piromidic acid]	1.03 (inactive)
CCCNC(C)(C)COC(=O)c1ccccc1 [Meprylcaine hydrochloride]	1.03 (inactive)
c1coc(CNc2ncnc3[nH]cnc23)c1 [Kinetin]	1.01 (inactive)
C[C@@H](O[C@H]1OCCN(Cc2n[nH]c(=O)[nH]2)[C@H]1c1ccc(F)cc1)c1cc(C(F)(F)F)cc(C(F)(F)F)c1 [Aprepitant]	0.941 (inactive)
CCOc1ccc2ccccc2c1C(=O)N[C@@H]1C(=O)N2[C@@H]1SC(C)(C)[C@@H]2C(=O)O [Nafcillin sodium salt monohydrate]	0.899 (inactive)
O=C(NC(Cc1cc(=O)[nH]c2ccccc12)C(=O)O)c1ccc(Cl)cc1 (centres undefined) [Rebamipide]	1.01 (inactive)
COc1ccccc1N1CCN(CC(O)COc2cccc3ccccc23)CC1 (centres undefined) [Naftopidil dihydrochloride]	0.971 (inactive)
COc1ccc2c(c1)N(C[C@H](C)CN(C)C)c1ccccc1S2 [Methotrimeprazine maleate salt]	1.04 (inactive)

SMILES	growth AUC normalised to DMSO control
CCOc1ccccc1OC(c1ccccc1)C1CNCCO1 (centres undefined) [Reboxetine mesylate]	1.01 (inactive)
CCCCc1cc2ccccc2c(OCCN(C)C)n1 [Dimethisoquin hydrochloride]	0.97 (inactive)
CC(N)(Cc1ccc(O)c(O)c1)C(=O)O (centres undefined) [(L) Methyldopa]	1.04 (inactive)
Cn1nnc2c(C(N)=O)ncn2c1=O [Temozolomide]	0.975 (inactive)
O=c1[nH]cnc2c1ncn2[C@H]1CC[C@@H](CO)O1 [Didanosine]	1.03 (inactive)
CCn1cc(C(=O)O)c(=O)c2cc(F)c(N3CCNCC3)nc21 [Enoxacin]	0.0701 (active)
Fc1ccc(C(c2ccc(F)cc2)N2CCN(C/C=C/c3ccccc3)CC2)cc1 [Flunarizine dihydrochloride]	0.97 (inactive)
Cc1onc(-c2c(Cl)cccc2Cl)c1C(=O)N[C@@H]1C(=O)N2[C@@H]1SC(C)(C)[C@@H]2C(=O)O [Dicloxacillin sodium salt hydrate]	0.893 (inactive)
O=C(CCCN1CC=C(n2c(=O)[nH]c3ccccc32)CC1)c1ccc(F)cc1 [Droperidol]	0.995 (inactive)
O=C(O)Cc1ccc(-c2ccccc2)cc1 [Felbinac]	0.948 (inactive)
Cc1cc(N)c2ccccc2[n+]1CCCCCCCCCC[n+]1c(C)cc(N)c2ccccc21 [Dequalinium dichloride]	0.907 (inactive)
CC(C)NCC(O)COc1cccc2[nH]ccc12 (centres undefined) [Pindolol]	1.05 (inactive)
C=CCSCC1Nc2cc(Cl)c(S(N)(=O)=O)cc2S(=O)(=O)N1 (centres undefined) [Althiazide]	1.07 (inactive)
COC(c1ccccc1)(c1ccccc1)[C@H](Oc1nc(C)cc(C)n1)C(=O)O [Ambrisentan]	1.05 (inactive)
CC1(C)S[C@@H]2[C@H](NC(=O)Cc3ccccc3)C(=O)N2[C@H]1C(=O)O [Benzylpenicillin sodium]	0.0512 (active)
CCCCOc1ccc(CC(=O)NO)cc1 [Bufexamac]	1 (inactive)
CCN1CCCC1CNC(=O)c1cc(S(=O)(=O)CC)c(N)cc1OC (centres undefined) [Amisulpride]	0.997 (inactive)
